From ChEMBL document CHEMBL1961873, “Compounds: GSK PKIS; Assays: Nanosyn kinase panel” (2012) come the findings set out here.

Where “and” joins values, the source holds several entries; their conditions need not be identical. Identical values can stand only once.

For test [1], the target named is RAC-alpha serine/threonine-protein kinase (Homo sapiens) (UniProt P31749). As to conditions: at 0.1 µM.
Test [2] shares this target. Conditions: at 1 µM.
Test [3] has as its target RAC-beta serine/threonine-protein kinase (Homo sapiens) (UniProt P31751). As to conditions: at 0.1 µM.
Test [4] has the same target. Conditions: at 1 µM.
Test [5] addresses RAC-gamma serine/threonine-protein kinase (Homo sapiens) (UniProt Q9Y243). As to conditions: at 0.1 µM.
For test [6] the target is unchanged. As to conditions: at 1 µM.
Test [7] addresses G protein-coupled receptor kinase 6 (Homo sapiens) (UniProt P43250). Conditions: at 0.1 µM.
The target is the same in test [8]. Conditions: at 1 µM.
Test [9] addresses T1, Rhodopsin kinase GRK7 (Homo sapiens) (UniProt Q8WTQ7).
T1 sequence (whole entry): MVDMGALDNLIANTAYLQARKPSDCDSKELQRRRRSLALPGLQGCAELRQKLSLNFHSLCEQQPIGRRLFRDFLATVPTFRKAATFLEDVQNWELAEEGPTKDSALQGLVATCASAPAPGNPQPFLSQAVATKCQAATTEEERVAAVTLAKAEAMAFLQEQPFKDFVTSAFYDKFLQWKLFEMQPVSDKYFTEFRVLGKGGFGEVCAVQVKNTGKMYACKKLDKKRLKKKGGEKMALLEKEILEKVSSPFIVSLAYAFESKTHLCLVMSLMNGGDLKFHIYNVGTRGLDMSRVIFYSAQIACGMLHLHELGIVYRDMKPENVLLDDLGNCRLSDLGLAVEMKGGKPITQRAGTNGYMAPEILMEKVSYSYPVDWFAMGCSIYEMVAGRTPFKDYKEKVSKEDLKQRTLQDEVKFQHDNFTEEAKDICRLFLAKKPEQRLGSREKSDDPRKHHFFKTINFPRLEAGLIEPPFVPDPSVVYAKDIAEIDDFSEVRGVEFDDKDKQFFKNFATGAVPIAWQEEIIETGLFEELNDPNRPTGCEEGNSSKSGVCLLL
As to conditions: at 0.1 µM.

Test [10] addresses T1, Rhodopsin kinase GRK7 (Homo sapiens). As to conditions: at 1 µM.
In test [11] the target is Serine/threonine-protein kinase MRCK alpha (Homo sapiens) (UniProt Q5VT25). Conditions: at 0.1 µM.
For test [12] the target is unchanged. Conditions: at 1 µM.
Test [13] addresses Serine/threonine-protein kinase MRCK beta (Homo sapiens) (UniProt Q9Y5S2). As to conditions: at 0.1 µM.
Test [14] shares this target. As to conditions: at 1 µM.
Test [15] addresses Ribosomal protein S6 kinase alpha-5 (Homo sapiens) (UniProt O75582). As to conditions: at 0.1 µM.
The target is the same in test [16]. Conditions: at 1 µM.
Test [17] has as its target Ribosomal protein S6 kinase alpha-4 (Homo sapiens) (UniProt O75676). Conditions: at 0.1 µM.
Test [18] has the same target. As to conditions: at 1 µM.
Test [19] concerns the target Ribosomal protein S6 kinase beta-1 (Homo sapiens) (UniProt P23443). Conditions: at 0.1 µM.
For test [20] the target is unchanged. Conditions: at 1 µM.

Chain of Ribosomal protein S6 kinase alpha-4 (Homo sapiens) (O75676 whole entry, looked up): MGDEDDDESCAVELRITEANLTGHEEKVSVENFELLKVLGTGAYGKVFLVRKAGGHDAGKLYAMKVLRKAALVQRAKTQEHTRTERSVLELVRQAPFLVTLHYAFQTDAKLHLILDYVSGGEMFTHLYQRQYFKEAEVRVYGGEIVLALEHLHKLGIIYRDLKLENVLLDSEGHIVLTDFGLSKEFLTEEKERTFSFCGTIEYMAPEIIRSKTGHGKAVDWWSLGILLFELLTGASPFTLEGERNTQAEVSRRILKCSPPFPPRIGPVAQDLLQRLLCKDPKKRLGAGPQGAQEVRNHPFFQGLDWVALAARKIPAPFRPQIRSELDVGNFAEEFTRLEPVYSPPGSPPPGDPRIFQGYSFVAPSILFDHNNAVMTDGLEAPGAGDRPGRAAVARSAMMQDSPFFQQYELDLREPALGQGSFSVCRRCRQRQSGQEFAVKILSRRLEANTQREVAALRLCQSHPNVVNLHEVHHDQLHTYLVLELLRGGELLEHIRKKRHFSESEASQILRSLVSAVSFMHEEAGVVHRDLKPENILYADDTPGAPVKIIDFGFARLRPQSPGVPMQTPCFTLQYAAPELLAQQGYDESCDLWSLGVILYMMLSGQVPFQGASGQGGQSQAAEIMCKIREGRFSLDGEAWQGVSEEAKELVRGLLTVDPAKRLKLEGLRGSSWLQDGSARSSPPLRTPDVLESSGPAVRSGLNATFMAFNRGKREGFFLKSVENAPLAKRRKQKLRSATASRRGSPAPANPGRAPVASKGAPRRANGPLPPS
Chain of Ribosomal protein S6 kinase alpha-5 (Homo sapiens) (O75582 whole entry, looked up): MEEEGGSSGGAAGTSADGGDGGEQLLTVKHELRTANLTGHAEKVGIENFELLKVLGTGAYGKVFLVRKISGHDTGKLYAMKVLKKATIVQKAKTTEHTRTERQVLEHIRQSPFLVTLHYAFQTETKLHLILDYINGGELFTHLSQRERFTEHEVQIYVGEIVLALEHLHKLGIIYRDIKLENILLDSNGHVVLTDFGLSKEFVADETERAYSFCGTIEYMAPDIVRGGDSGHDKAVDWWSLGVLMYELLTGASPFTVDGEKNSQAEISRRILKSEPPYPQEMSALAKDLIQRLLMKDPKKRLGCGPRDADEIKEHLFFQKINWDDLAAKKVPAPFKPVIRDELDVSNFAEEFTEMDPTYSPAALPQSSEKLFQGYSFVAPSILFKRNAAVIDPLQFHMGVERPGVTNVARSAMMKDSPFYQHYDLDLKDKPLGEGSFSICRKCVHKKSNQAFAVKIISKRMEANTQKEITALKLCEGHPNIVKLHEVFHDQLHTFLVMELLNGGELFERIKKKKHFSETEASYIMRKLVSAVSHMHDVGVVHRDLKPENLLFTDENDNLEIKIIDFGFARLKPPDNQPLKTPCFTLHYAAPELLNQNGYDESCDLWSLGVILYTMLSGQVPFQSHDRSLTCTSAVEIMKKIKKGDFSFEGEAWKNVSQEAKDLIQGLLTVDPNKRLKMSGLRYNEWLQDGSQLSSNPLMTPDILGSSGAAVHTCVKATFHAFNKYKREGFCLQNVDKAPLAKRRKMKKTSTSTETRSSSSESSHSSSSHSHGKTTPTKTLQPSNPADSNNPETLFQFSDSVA
Chain of RAC-beta serine/threonine-protein kinase (Homo sapiens) (P31751 whole entry): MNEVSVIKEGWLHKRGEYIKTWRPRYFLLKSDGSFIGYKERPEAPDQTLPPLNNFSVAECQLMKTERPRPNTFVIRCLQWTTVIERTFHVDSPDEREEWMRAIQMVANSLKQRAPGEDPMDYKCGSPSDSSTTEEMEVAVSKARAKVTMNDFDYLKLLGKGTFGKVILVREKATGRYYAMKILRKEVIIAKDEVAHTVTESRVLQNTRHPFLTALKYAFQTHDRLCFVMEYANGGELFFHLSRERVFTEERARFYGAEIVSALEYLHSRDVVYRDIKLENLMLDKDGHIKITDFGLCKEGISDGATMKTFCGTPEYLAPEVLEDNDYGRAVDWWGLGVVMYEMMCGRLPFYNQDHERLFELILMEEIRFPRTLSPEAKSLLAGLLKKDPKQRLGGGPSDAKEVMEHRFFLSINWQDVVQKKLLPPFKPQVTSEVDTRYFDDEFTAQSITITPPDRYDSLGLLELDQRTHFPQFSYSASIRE
Chain of Serine/threonine-protein kinase MRCK beta (Homo sapiens) (Q9Y5S2 whole entry): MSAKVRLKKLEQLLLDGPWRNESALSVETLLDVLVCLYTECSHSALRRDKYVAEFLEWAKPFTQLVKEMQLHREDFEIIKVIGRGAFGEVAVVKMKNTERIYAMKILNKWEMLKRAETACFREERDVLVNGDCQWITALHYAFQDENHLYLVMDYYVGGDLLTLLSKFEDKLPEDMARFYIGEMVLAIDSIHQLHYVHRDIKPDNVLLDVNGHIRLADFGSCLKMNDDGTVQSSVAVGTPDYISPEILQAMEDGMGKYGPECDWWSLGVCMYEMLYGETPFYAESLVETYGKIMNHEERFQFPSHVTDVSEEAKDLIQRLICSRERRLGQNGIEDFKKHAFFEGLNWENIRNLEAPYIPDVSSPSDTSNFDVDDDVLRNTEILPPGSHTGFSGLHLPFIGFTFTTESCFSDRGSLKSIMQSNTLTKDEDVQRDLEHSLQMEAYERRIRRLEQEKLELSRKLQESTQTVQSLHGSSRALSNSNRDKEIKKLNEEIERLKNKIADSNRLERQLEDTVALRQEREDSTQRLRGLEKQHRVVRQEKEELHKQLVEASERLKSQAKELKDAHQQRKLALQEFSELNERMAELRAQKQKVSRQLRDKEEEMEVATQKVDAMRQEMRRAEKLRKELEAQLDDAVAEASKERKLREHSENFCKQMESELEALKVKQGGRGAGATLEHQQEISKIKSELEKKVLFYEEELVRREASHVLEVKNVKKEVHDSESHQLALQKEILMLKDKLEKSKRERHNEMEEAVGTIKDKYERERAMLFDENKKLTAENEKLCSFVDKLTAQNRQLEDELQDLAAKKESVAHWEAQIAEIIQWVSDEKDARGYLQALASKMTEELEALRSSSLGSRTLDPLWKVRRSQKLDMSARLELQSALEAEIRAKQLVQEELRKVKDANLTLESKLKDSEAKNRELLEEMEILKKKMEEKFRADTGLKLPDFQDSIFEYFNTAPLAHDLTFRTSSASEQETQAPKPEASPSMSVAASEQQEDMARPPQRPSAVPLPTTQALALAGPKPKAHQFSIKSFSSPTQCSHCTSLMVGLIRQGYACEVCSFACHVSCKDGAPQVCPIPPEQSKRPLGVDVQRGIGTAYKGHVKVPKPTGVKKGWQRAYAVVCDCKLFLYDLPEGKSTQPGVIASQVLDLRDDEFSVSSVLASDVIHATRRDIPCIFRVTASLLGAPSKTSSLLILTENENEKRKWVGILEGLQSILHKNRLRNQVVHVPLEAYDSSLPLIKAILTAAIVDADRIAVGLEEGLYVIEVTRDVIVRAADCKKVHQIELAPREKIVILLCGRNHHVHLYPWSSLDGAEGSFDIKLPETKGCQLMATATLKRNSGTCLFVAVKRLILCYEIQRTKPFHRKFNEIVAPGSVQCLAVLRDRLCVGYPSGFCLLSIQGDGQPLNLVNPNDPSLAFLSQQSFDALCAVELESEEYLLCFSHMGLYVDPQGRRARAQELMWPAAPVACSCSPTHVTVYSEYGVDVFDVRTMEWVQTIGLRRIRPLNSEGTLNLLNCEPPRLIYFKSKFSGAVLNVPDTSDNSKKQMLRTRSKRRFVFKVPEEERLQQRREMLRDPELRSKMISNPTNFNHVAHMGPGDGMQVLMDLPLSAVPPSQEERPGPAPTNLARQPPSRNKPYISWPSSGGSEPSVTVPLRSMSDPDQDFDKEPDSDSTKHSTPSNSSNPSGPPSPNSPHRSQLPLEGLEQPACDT
Chain of G protein-coupled receptor kinase 6 (Homo sapiens) (P43250 whole entry, looked up): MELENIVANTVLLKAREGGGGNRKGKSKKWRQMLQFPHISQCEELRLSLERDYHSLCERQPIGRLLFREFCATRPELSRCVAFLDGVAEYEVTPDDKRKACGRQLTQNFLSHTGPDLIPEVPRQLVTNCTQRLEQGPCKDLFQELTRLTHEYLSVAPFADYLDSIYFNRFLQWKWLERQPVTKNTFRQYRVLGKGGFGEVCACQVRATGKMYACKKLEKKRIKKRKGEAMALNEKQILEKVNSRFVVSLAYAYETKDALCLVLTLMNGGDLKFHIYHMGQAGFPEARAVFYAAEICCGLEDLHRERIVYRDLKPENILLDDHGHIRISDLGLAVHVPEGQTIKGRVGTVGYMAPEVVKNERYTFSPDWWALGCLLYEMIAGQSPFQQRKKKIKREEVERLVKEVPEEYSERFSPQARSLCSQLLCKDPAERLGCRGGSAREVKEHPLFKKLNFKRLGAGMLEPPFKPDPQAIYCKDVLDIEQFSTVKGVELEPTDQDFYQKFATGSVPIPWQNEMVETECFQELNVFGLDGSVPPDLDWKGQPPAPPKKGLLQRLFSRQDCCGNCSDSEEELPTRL
Chain of Ribosomal protein S6 kinase beta-1 (Homo sapiens) (P23443 whole entry, looked up): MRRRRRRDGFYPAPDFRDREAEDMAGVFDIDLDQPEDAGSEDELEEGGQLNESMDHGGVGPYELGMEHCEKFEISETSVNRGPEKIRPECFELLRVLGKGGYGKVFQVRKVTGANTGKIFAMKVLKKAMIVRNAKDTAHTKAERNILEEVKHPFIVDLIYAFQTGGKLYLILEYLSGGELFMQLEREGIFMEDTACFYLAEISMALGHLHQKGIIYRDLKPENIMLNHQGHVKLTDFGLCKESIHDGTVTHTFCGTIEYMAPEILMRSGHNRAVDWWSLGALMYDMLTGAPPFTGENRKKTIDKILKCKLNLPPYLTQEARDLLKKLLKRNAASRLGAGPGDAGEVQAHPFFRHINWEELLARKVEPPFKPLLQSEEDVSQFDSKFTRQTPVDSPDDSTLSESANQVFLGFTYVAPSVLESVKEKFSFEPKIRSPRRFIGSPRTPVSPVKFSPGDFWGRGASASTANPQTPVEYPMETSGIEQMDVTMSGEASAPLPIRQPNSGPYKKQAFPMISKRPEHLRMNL

For `CNC(=O)c1sc(-n2cnc3cc(OC)c(OC)cc32)cc1OCc1ccccc1C(F)(F)F`, the inhibition (as a rule, the change of the read-out against control, counted positive when it falls) in [1] was found to be 0.98%; in test [2], 0.75%; in [3] it was 0.84%; in test [4], 2.06%; in test [5], 1.19%; in test [6] it was 2%. Moreover, the inhibition in test [7] is 0.06%; in test [8] it was -0.11%; in test [9] it was 4.78%; in test [10] it was 3.47%; in test [11], -1.57%; in test [12], 2.7%. The inhibition in [13] is 0.75%; in test [14] it was -0.54%; in test [15] it was 1.63%; in test [16], -0.43%; in [17], 3.06%; in test [18], 2.24%. In addition, the results for the inhibition in test [19] and in test [20] were 1.25% and 0.64%, respectively.

Take `CCn1c(-c2nonc2N)nc2cncc(C(=O)NCCNC)c21`: the inhibition was 1.98% in test [1]; 17.7% in test [2]; 3.28% in test [3]; 10.5% in [4]; 4.31% in [5]; 26.2% in test [6]. In addition, the inhibition in [7] was -0.59%; in test [8] it was 5.57%; in test [9], 9.46%; in [10] it was 7.46%; in test [11], 14.6%; in test [12], 69.9%. Also, the inhibition came to 23.3% in [13]; 66.7% in test [14]; 55.2% in test [15]; 76.8% in [16]; 35.5% in test [17]; 71.4% in test [18]. The figures for the inhibition in test [19] and in [20] were 31.9% and 78.2%, respectively.

Turning to `Nc1nccc(-c2c(-c3ccc(F)cc3)ncn2C2CCNCC2)n1`, the inhibition in test [1] is -2.52% and -0.57%; in test [2] it was -1.44% and -0.36%; in test [3], -2.1% and -0.23%; in test [4] it was -2.04% and 0.22%; in [5] it was -2.91% and 1.34%; in [6] it was -1.79% and 2.95%. For the same compound, the inhibition in test [7] is -0.3% and 1.54%; in test [8], 1.28% and -0.27%; in [9], -9.73% and -0.04%; in test [10], -3.87% and -0.11%; in [11] it was 0.35% and 0.18%; in [12], 2.58% and 5.06%. Besides, the inhibition in [13] is 0.52% and 1.07%; in test [14], 1.72% and 3.43%; in [15], -2.32% and -0.28%; in test [16], -1.5% and 1.46%; in [17] it was -1.86% and 0.59%; in test [18], -1.17% and 2.2%. The inhibition in [19] is -1.49% and 0.02%; in test [20] it was -0.77% and 0.22%.

Consider `CS(=O)(=O)Nc1ccc(-c2cc(-c3ccccc3)cc(C(N)=O)c2N)cc1`, for which the inhibition in test [1] was 0.58%; in test [2] it was -0.28%; in test [3], 0.22%; in test [4], 1.28%; in [5] it was -0.36%; in [6] it was 2.53%. For the same compound, the inhibition is 1.1% in test [7]; 1.69% in [8]; 7.08% in [9]; 1.49% in test [10]; -0.32% in test [11]; 0.21% in test [12]. Also, the inhibition in test [13] is 0.74%; in [14] it was 1.3%; in test [15] it was 3.96%; in [16], 1.83%; in [17] it was -0.81%; in test [18], 0.34%. Moreover, the inhibition was -1.22% in test [19] and 0.07% in test [20].

Regarding `Fc1cccc(COc2ccc(Nc3ncncc3C#Cc3ccccc3)cc2Cl)c1`, the inhibition in test [1] came to 0.45%; in [2], 1.07%; in [3], 1.28%; in test [4], 1.61%; in [5] it was 0.72%; in [6], 1.12%. Also, the inhibition in test [7] is 7.01%; in test [8], 9.97%; in test [9], 5.2%; in test [10], 9.23%; in [11] it was -0.09%; in test [12] it was 2.32%. In addition, the inhibition in test [13] was -0.25%; in test [14], 0.29%; in test [15] it was 3.88%; in test [16], 4.33%; in test [17] it was 2.46%; in [18], 4.37%. Further, the inhibition in [19] was found to be 1.71%; in test [20] it was 2.17%.

As for `Cc1cc(O)cc(C)c1/C=C/c1cncc(C(=O)OC(C)(C)C)c1`, the inhibition in [1] is 0.38%; in test [2], 0.97%; in test [3] it was 1.75%; in test [4], 0.98%; in test [5] it was 1.33%; in [6] it was 1.34%. Also, the inhibition in test [7] stood at 2.27%; in test [8], 2.46%; in test [9], 7.07%; in [10], 6.87%; in [11], 0.35%; in [12], 1.93%. Further, the inhibition in test [13] came to 1.45%; in [14], 2.65%; in test [15], 1.89%; in [16], 3.7%; in test [17], 1.86%; in test [18], 3.1%. Also, the inhibition stood at 0.44% in test [19] and 0.31% in test [20].

`Fc1ccc(Nc2nccc(-c3c(-c4ccc(C(F)(F)F)cc4)nn4ncccc34)n2)cc1F`: the inhibition in [1] turned out to be 1.15%; in test [2] it was 1.34%; in [3] it was 0.91%; in [4], 1.4%; in [5], 1.72%; in test [6], 1.36%. In addition, the inhibition was 0.33% in test [7]; -0.08% in [8]; 2.15% in test [9]; -0.32% in test [10]; -0.28% in test [11]; -1.12% in test [12]. For the same compound, the inhibition in test [13] was -0.35%; in test [14], 1.04%; in test [15], 2.66%; in [16] it was 2.7%; in [17] it was -0.61%; in test [18], 2%. Besides, the inhibition in [19] was 1.31%; in test [20], 0.33%.

For the compound `CC1=C(C(=O)Nc2ccc3[nH]ncc3c2)C(c2ccc(F)cc2)N=C(c2ccc(C(F)(F)F)nc2)N1` (stereo not given), the inhibition in test [1] is 0.83%; in test [2] it was 1.06%; in [3], 1.39%; in test [4] it was 1.43%; in test [5] it was 1.44%; in test [6], 1.68%. Moreover, the inhibition in test [7] was 3.1%; in [8] it was -2.54%; in test [9], 0.19%; in test [10], -2.93%; in test [11], -0.15%; in test [12], 0.82%. In addition, the inhibition in [13] was -0.07%; in test [14], 4.54%; in test [15] it was 3.51%; in test [16], 19.2%; in test [17] it was 2.12%; in [18], 14.9%. Also, the inhibition in test [19] came to 1.03%; in test [20], 7.4%.

Take `N#Cc1cccc(Nc2ncc(-c3ccccc3)o2)c1`: the inhibition is 0% in test [1]; -0.69% in test [2]; 0.15% in [3]; 0.75% in [4]; 0.9% in test [5]; -0.1% in [6]. The inhibition came to 5.37% in test [7]; 8.61% in test [8]; 2.76% in test [9]; 11.2% in test [10]; 0.38% in test [11]; 2.09% in test [12]. Besides, the inhibition was -1.64% in test [13]; -0.28% in [14]; 1.22% in test [15]; 2.21% in [16]; 1% in [17]; 2.71% in test [18]. The inhibition in [19] was -0.53%; in test [20], 1.42%.

As to `CN(C)CCNC(=O)Nc1ccc(N(C)c2ccnc(Nc3ccc(CS(C)(=O)=O)cc3)n2)cc1`, the inhibition in test [1] came to 1.23%; in test [2], 0.77%; in test [3], 1.42%; in [4], 0.96%; in [5], 1.47%; in test [6], 1.13%. The inhibition is 2.73% in test [7]; -0.52% in test [8]; 3.11% in [9]; -0.51% in test [10]; -0.24% in test [11]; -0.69% in test [12]. Also, the inhibition is 1.09% in test [13]; 2.25% in test [14]; 3.26% in test [15]; 3.31% in test [16]; 3.22% in test [17]; 4.32% in test [18]. Besides, the inhibition in test [19] is 1.72%; in test [20], 1.94%.
